Measured values as given in PubChem BioAssay (NCI).
The panel holds about 83,000 compounds, 20% with a hit somewhere; the sample as a whole holds those more often.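 The test compound was applied at a single concentration to cells in 96-well plates for 48 hours, and percent growth was recorded.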 A number with no mark means an inactive call. Calls of active or inactive are those of the source. Rule for the calls: active = growth percent below 10; inactive = the rest.

What was measured:
Experiment in all cases: NCI-60 one-dose screen, 48 h (100 = growth as untreated, 0 = no growth, -100 = all killed)
Conditions in all cases: 10 µM
HCT-15 colon = system: HCT-15 colon
HT29 colon = system: HT29 colon
SNB-75 CNS = system: SNB-75 CNS
SNB-19 CNS = system: SNB-19 CNS
U251 CNS = system: U251 CNS
PC-3 prostate = system: PC-3 prostate
SK-MEL-5 melanoma = system: SK-MEL-5 melanoma
UACC-62 melanoma = system: UACC-62 melanoma
LOX IMVI melanoma = system: LOX IMVI melanoma
SK-MEL-28 melanoma = system: SK-MEL-28 melanoma

Row | Compound | growth (HCT-15 colon) | growth (HT29 colon) | growth (SNB-75 CNS) | growth (SNB-19 CNS) [%] | growth (U251 CNS) | growth (PC-3 prostate) | growth (SK-MEL-5 melanoma) | growth (UACC-62 melanoma) | growth (LOX IMVI melanoma) | growth (SK-MEL-28 melanoma)
1 | Cc1noc(C)c1CSc1ccccc1C(=O)N1CCN(c2cccc(C(F)(F)F)c2)CC1 | 72.4% | 69.4% | 76.2% | 81.5 | 88.2% | 55.3% | 43.5% | 52.2% | 74.9% | 91.4%
2 | O=C(O)c1cc([N+](=O)[O-])ccc1Oc1ccccc1 | 95.4% | 90.8% | 98.1% | 98.4 | 95.9% | 89.2% | 84.6% | 103% | 93.1% | 107%
3 | CCCN(CCC)C(=O)[C@H](CC)[C@@H]1CC[C@@H](C)[C@@H]([C@H](C)[C@@H](O)[C@@H](C)C(=O)[C@H](CC)C2O[C@]3(C=C[C@@H](O)[C@]4(CC[C@@](C)([C@H]5CC[C@](O)(CC)[C@H](C)O5)O4)O3)[C@H](C)C[C@@H]2C)O1 (stereo not given in full) | -9.51% (active) | 7.02% (active) | -12.8% (active) | 17.8 | 21.5% | 6.69% (active) | -92.4% (active) | 14.9% | 1.21% (active) | 24.2%
4 | O=C(Nc1ccc(NS(=O)(=O)c2ccc(F)cc2)cc1)C12CC3CC(CC(C3)C1)C2 | 86.8% | 89.6% | 90% | 93.7 | 91.3% | 78.8% | 93.9% | 92.4% | 92.2% | 99.9%
5 | CCn1c(SC/C(=N/O)c2ccccc2)nnc1-c1ccccc1 | 101% | 104% | 87.8% | 98.9 | 102% | 81.2% | 100% | 86.2% | 104% | 106%
6 | COc1ccc2nc3cc(Cl)ccc3c(Nc3cc(CN4CCCC4)c(O)c(CN4CCCC4)c3)c2n1 | 5.6% (active) | 1.23% (active) | -64.4% (active) | 14.5 | 10.4% | 6.93% (active) | -96.1% (active) | -23.4% (active) | -8.24% (active) | -21.8% (active)
7 | CCOc1ccccc1/C=N\N=C(\N)N/N=C/c1ccccc1OCC | 24.7% | 10.7% | -3.85% (active) | 43 | 38.3% | 31.9% | 17.8% | 30.9% | 30.9% | 42.9%
8 | S=C(NCc1ccccc1)NCc1ccccc1 | 107% | 97% | 82.2% | 95.1 | 91.6% | 84.3% | 98.3% | 102% | 95.6% | 107%
9 | Nc1cc(Br)c(-c2nn3c(CCC(=O)c4nc5ccccc5[nH]4)nnc3s2)c(Br)c1 | 124% | 78.7% | 92.6% | 104 | 97.5% | 87.1% | 91.6% | 101% | 93.4% | 111%
10 | Cc1ccc(NCCN(C)CC(C)O)c2c(=O)c3ccccc3sc12 (stereo not given) | 32.7% | 7.09% (active) | 57% | 54.5 | 31.9% | 41% | 58.1% | -2.71% (active) | 12.6% | 57%
11 | CCN(CC)CCCOc1cccc2c1C(=O)c1cccc(OCCCN(CC)CC)c1C2=O | 34.5% | 11% | 52.6% | 34.1 | 31.2% | 33.2% | 46.6% | 53% | 16.9% | 61.2%
12 | CCOC(=O)c1cc(C(=O)c2cc(OC)c(OC)c(OC)c2)n2c1ccc1c3cccnc3ccc12 | 41.4% | 19.5% | 64.7% | 71.9 | 51% | 63.9% | 34.1% | 57.5% | 46.9% | 80.2%
13 | O=S(=O)(O)c1cccc(Nc2ccc3ccccc3c2)c1 | 110% | 99% | 78.2% | 96.3 | 95.5% | 79% | 99% | 88.1% | 93.4% | 108%
14 | CCCCCC(=O)O[C@]1(C(C)=O)CCC2C3CCC4=CC(=O)CC[C@]4(C)C3CC[C@@]21C (stereo not given in full) | 26.2% | 16.6% | 46.3% | 43.7 | 23.9% | 6.12% (active) | -1.8% (active) | 18.5% | 10.4% | 49.4%
15 | CCOc1ccccc1/C=N\N=C\c1ccccc1O | 100% | 101% | 97.6% | 97.8 | 104% | 95.8% | 95.5% | 93% | 90.3% | 112%
16 | O=S(=O)(O)c1ccc(Cl)cc1 | 100% | 93.6% | 100% | 102 | 101% | 96.5% | 98.3% | 99.8% | 96.3% | 113%
17 | CCC(CC)n1c(C)cc(=O)n1C(CC)CC | 106% | 111% | 95.3% | 96 | 105% | 104% | 98.4% | 101% | 102% | 107%
18 | O=C(CCNC(=O)c1nc(-c2ccccc2)n(-c2ccc(Cl)cc2)n1)NO | 104% | 89.8% | 99.1% | 102 | 96.1% | 89.6% | 103% | 100% | 98.5% | 101%
19 | C[C@H]1[C@H](OC(=O)CCC(=O)O)O[C@@H]2O[C@]3(C)CC[C@H]4[C@H](C)CC[C@@H]1[C@@]24OO3 | 16.7% | 23.8% | 61.8% | 57.9 | 36.5% | 25% | 28% | 36.4% | -49.5% (active) | 70.5%
20 | COc1cc2nc(SCC(=O)Nc3cc(OC)c(OC)c(OC)c3)n(Cc3ccccc3)c(=O)c2cc1OC | 90.2% | 61.9% | -1.98% (active) | 63.7 | 6.92% (active) | 35.8% | 67.2% | 76.3% | 68.7% | 60.5%
21 | CN(C)CCN(Cc1ccccc1)c1ccc2ccccc2n1 | 98% | 89.7% | 82% | 95.6 | 94.2% | 81.4% | 91.7% | 92.9% | 88.8% | 101%
22 | O=[N+]([O-])c1ccc(NCSc2ccc(Cl)cc2)cc1 | 96.9% | 107% | 98.6% | 103 | 82% | 80.9% | 100% | 77.8% | 81.9% | 104%
23 | COc1ccc(-c2cc(-c3ccccc3)nc(SCCCCCCC(=O)NO)n2)cc1 | 44.3% | 27% | 24.8% | 60.6 | 51.5% | 58.8% | 13.1% | 24.8% | 13.1% | 67.9%
24 | Nc1nc(Cl)nc2c1ncn2C1O[C@H](CO)[C@@H](O)[C@@H]1F (stereo not given in full) | 48.1% | 41.2% | 37% | 19 | 27% | 60.5% | 32.1% | -10.3% (active) | 4.83% (active) | 73.8%
25 | C#C[C@]1(O)CCC2C3CCc4cc(OC5CCCC5)ccc4C3CC[C@@]21C (stereo not given in full) | 24% | 0.124% (active) | 96% | 104 | 69.9% | 57.9% | 100% | 81.1% | 42% | 103%
26 | O=C1C=C(Nc2cccc(Br)c2)c2ccccc2C1=O | 22.7% | 111% | 12% | 43.6 | 31.3% | 37.4% | 15.8% | 46.8% | 37.5% | 56.7%
